Rows were chosen to be rich in hits. Some 27% of all compounds tested hit in one or more screens of this group.
CYP2C19 inh – inhibitors of human CYP2C19; CYP2C19 Supersomes, luciferin-H EGE luminescence, 30 min; 96,000 tested, 21% active; P33261; inhibition, % at 5 µM; AID 778;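 active means CYP2C19 inhibition above a set limit at 5 µM in the primary screen, cut at about 50% in these data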
Target sequence (P33261 whole entry, looked up): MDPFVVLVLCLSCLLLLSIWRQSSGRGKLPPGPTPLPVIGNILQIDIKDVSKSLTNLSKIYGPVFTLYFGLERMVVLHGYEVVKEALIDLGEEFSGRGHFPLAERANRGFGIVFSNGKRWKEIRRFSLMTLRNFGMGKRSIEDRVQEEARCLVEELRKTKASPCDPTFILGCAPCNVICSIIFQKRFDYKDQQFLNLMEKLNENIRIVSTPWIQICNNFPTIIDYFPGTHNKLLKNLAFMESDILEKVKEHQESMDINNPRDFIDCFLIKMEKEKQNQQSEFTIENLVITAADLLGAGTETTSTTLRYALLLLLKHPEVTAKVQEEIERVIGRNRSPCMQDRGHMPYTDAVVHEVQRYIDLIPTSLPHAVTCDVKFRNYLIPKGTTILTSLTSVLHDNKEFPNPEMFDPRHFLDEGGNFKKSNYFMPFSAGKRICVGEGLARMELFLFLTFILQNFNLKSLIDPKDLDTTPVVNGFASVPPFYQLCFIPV
CYP2C9 act – CYP2C9 (human) activation; P11712; AID 1024; 96,000 tested, 1.4% active; recombinant CYP2C9, luciferin-H conversion, luminescence; active compounds read high; factor 1 = untreated enzyme, 0 = blocked; activation factor at 5 µM;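 active means activation factor of 2 or more for CYP2C9 at a 5 µM dose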
CYP2C19 activ – increases human CYP2C19 enzyme activity | 96,000 tested, under 10 active | activation factor at 5 µM | P33261 | AID 1025 | recombinant CYP2C19, luciferin-H EGE luminescence; active compounds read high; 0 = fully inhibited enzyme, 1 = untreated enzyme;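 active means activation factor of at least 2 at 5 µM in the primary screen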
CYP2C9 inhib – blocks human cytochrome P450 2C9; inhibition, % at 5 µM; AID 777; CYP2C9 Supersomes, luciferin-H conversion, luminescence; 96,000 tested, 20% active;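 active means blocking of liver enzyme CYP2C9 beyond about 50% at 5 µM, limit read from the data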
sEH inh – inhibitors of human soluble epoxide hydrolase. P34913. recombinant human sEH enzymatic activity assay. inhibition, % at 2 µM. 91,000 tested, 0.34% active; in the data active means inhibition above about 80%
sEH activator – soluble epoxide hydrolase (human) activation; purified human sEH enzymatic activity, activator screen; AID 717; 91,000 tested, 0.04% active; activation, % at 2 µM; P34913; in the data active means activation above about 37%
Of the large screens only hits and unclear results are named; the others gave an inactive call.

Nc1nnnn1/N=C/c1ccc(O)cc1	CYP2C19 inh 68, CYP2C9 inhib 84
COc1cccc(NC(=O)CN2C(=O)C3(OCCCO3)c3ccccc32)c1	none
COc1ccc(CNC(=O)C(c2cccs2)N(Cc2ccco2)C(=O)Cc2cccs2)cc1 (stereo unspecified)	none (no result: CYP2C19 inh, CYP2C9 act, CYP2C19 activ, CYP2C9 inhib)
O=S(=O)(/N=S1/CC=CCN1S(=O)(=O)c1ccccc1)c1ccccc1 (stereo unspecified)	CYP2C9 inhib 55
CCOCC(=O)Nc1c(C(=O)OCC)oc2ccccc12	none (no result: sEH inh, sEH activator)
CC(C)(C)NC(=O)CSc1nnc(C2CC2)n1Cc1ccccc1	none (no result: sEH inh, sEH activator)
Cc1ccc(N(CC(=O)Nc2cccc(C)c2)S(=O)(=O)c2cccc3nonc23)cc1	CYP2C19 inh 55.0, CYP2C9 inhib 88.6
Cc1cc(C)c2cc(C#N)c(NCCOC(=O)c3ccccc3C)nc2c1	CYP2C19 inh 62.2, CYP2C9 inhib 67.5
COc1ccc(NC(=S)NCCc2ccccc2)c(OC)c1	CYP2C19 inh 89.5
C=CCc1cccc2cc(C(=O)NCc3ccc(C(=O)OCC)o3)c(=O)oc12	none
CCOC(=O)N1CCC(Nc2c(NCCCN(C)Cc3ccccc3)c(=O)c2=O)CC1	none (no result: sEH inh, sEH activator)
Cc1cc(C)nc(SCC(=O)Oc2ccc3oc(=O)cc(C)c3c2)n1	CYP2C9 act 2.5
O=C(O)CCCC(=O)Nc1ccccc1C(=O)O	none
CC1CCN(c2c(NCc3ccc(C(=O)NCc4cccnc4)cc3)c(=O)c2=O)CC1	none (no result: sEH inh, sEH activator)
Cc1nc2c(c(=O)n1CCC(C)C)c1nc3ccccc3nc1n2Cc1ccc2c(c1)OCO2	CYP2C9 inhib 58 (no result: sEH inh, sEH activator)
CC1=C(C(=O)Nc2ccc(F)cc2)C(c2ccc(C)o2)C2=C(CC(C)(C)CC2=O)N1 (stereo unspecified)	none
O=C(CN1C(=O)CSC1=O)c1ccccc1	none
O=C(NCc1ccc2c(c1)OCO2)c1ccc(N2CCCC2=O)cc1	none
COc1ccccc1OCCNC(=O)c1cccs1	CYP2C19 inh 92, CYP2C9 inhib 52
COc1ccc(NC(=O)CCCn2c(=S)[nH]c3ccccc3c2=O)cc1	CYP2C9 inhib 58.6
O=C(CCCCCN1C(=O)c2ccccc2C1=O)NC1CCCC1	CYP2C19 inh 78, CYP2C9 inhib 89
O=C1C(Cl)=C(NCC2CCCO2)C(=O)N1c1ccccc1 (stereo unspecified)	none
O=C(CCc1ccc(S(=O)(=O)N2CCOCC2)cc1)NCCc1ccccn1	none
COc1ccc(Cl)cc1C(=O)N(Cc1nc(-c2cccc(C)c2)no1)C(C)C	CYP2C19 inh 88 (no result: sEH inh, sEH activator)
S=c1nc(-c2ccc(Br)cc2)oc2c1CCCC2	none
Cc1ccc(C)n1NC(=O)c1ccc(Cl)cc1	none
CCNCCNc1ccc(Cl)cc1[N+](=O)[O-]	none (no result: CYP2C19 inh, CYP2C9 act, CYP2C19 activ, CYP2C9 inhib)
Cc1cc(C)cc(Nc2ncc3c(n2)CCCC3=O)c1	none
CCOC(=O)c1[nH]c(C)c(C(=O)NCc2cccnc2)c1C	none
COCCCNC(=O)CC(NS(=O)(=O)c1ccc(Cl)cc1)c1ccc(OC)cc1 (stereo unspecified)	CYP2C19 inh 54.9
COc1ccc(C(=O)Nc2ccccc2C(=O)N/N=C/c2cccc3ccccc23)cc1	none
CC(=O)CCc1c(C)[nH]c2ccccc2c1=O	CYP2C9 act 2.2
O=C(NCc1cccc(Cl)c1)c1ccc2c(c1)OCO2	CYP2C19 inh 50
O=C(NCc1nc(-c2ccccc2)no1)c1cccs1	CYP2C19 inh 56.5
COC(=O)c1cn(CC(=O)NC2CCCCCC2)c2ccccc12	none (no result: CYP2C19 inh, CYP2C9 act, CYP2C19 activ, CYP2C9 inhib)
Cc1ccc(S(=O)(=O)N2CCOCC2)cc1C(=O)OCC(=O)Nc1ccc2c(c1)OCO2	CYP2C9 inhib 52.6
Cc1ccc(-c2[nH]nc3c2C(c2ccc(OC(=O)N4CCOCC4)cc2)C(C#N)=C(N)O3)cc1 (stereo unspecified)	none
O=C(Cc1cccs1)Nc1nnc(Cc2ccc(F)cc2)s1	none
c1ccc(-n2c(Sc3cnccn3)nnc2-c2cccs2)cc1	CYP2C19 inh 71 (no result: sEH inh, sEH activator)
Cc1cccc(N2CCN(S(=O)(=O)c3cnc[nH]3)CC2)c1C	CYP2C19 inh 98.3, CYP2C9 inhib 96.7
Cc1ccc(S(=O)(=O)N(C)c2ccc(C(=O)N3CCN(Cc4ccc5c(c4)OCO5)CC3)cc2)cc1	CYP2C19 inh 55, CYP2C9 inhib 54
Cc1occc1-c1nnc(SCC(=O)c2ccccc2)n1CC1CCCO1 (stereo unspecified)	none

Source: PubChem
